Source: PubChem BioAssay AID1159580 (chemical genetic matrix, 2015)
Several values for one entry are separate records, joined by “and”; a condition that tells them apart may be missing. Identical values can stand only once. Hit rate of the full screen: of about 5,500 compounds, about 2,000 (36%) were called active. About 18% were inconclusive and are not listed. Cut-off read from the data, not from the text of the source: active = normalized growth mostly below about 0.91 (no sharp cut-off); inconclusive = no clear call, values can overlap the other calls; inactive = mostly above about 0.92. The list shows a part of the results.

Assay: chemical genetic growth profiling, strain panel (AID 1159580);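 note: tested at 20 µM; growth read once vehicle control cultures reached saturation at 30 °C; 1 = growth at the plate median or of vehicle wells; lower values mean less growth of the strain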
Conditions: growth OD

Measured: normalized growth

CC(C)=CCCC1(C)C=Cc2c(O)c3c(c(CC=C(C)C)c2O1)OC12C(CC4CC1C(C)(C)OC2(C/C=C(/C)C(=O)O)C4O)C3=O (configuration not stated)
inactive: S. cerevisiae deletion strains, locus YAL013W, strain DEP1, stronger effect = lower value 1.01 | S. cerevisiae deletion strains, locus YBR021W, strain FUR4, stronger effect = lower value 1.07 | S. cerevisiae deletion strains, locus YBR229C, strain ROT2, stronger effect = lower value 0.959 | S. cerevisiae deletion strains, locus YCL029C, strain bik1, stronger effect = lower value 0.994 | S. cerevisiae deletion strains, locus YDL035C, strain GPR1, stronger effect = lower value 0.961 | S. cerevisiae deletion strains, locus YDL074C, strain BRE1, stronger effect = lower value 1.01 | S. cerevisiae deletion strains, locus YDL101C, strain DUN1, stronger effect = lower value 0.978 | S. cerevisiae deletion strains, locus YDL185W, strain tfp1, stronger effect = lower value 0.997 | S. cerevisiae deletion strains, locus YDL192W, strain arf1, stronger effect = lower value 0.947 | S. cerevisiae deletion strains, locus YDR101C, strain arx1, stronger effect = lower value 0.96 | S. cerevisiae deletion strains, locus YDR162C, strain NBP2, stronger effect = lower value 0.851 | S. cerevisiae deletion strains, locus YDR318W, strain mcm21, stronger effect = lower value 0.988 | S. cerevisiae deletion strains, locus YDR388W, stronger effect = lower value 0.99 | S. cerevisiae deletion strains, locus YDR502C, strain sam2, stronger effect = lower value 1.02 | S. cerevisiae deletion strains, locus YEL061C, strain CIN8, stronger effect = lower value 0.989 | S. cerevisiae deletion strains, locus YER110C, stronger effect = lower value 0.981 | S. cerevisiae deletion strains, locus YER155C, strain BEM2, stronger effect = lower value 1.04 | S. cerevisiae deletion strains, locus YER167W, strain BCK2, stronger effect = lower value 1.01 | S. cerevisiae deletion strains, locus YGL078C, strain dbp3, stronger effect = lower value 1.01 | S. cerevisiae deletion strains, locus YGL086W, strain mad1, stronger effect = lower value 0.993 | S. cerevisiae deletion strains, locus YGL248W, strain PDE1, stronger effect = lower value 0.994 | S. cerevisiae deletion strains, locus YGR135W, strain pre9, stronger effect = lower value 1.06 | S. cerevisiae deletion strains, locus YGR229C, strain SMI1, stronger effect = lower value 0.988 | S. cerevisiae deletion strains, locus YGR252W, strain gcn5, stronger effect = lower value 1.17 | S. cerevisiae deletion strains, locus YHR030C, strain SLT2, stronger effect = lower value 1.01 and 0.984 | S. cerevisiae deletion strains, locus YHR079C, strain IRE1 (second series), stronger effect = lower value 0.981 | S. cerevisiae deletion strains, locus YHR079C, strain IRE1, stronger effect = lower value 0.985 | S. cerevisiae deletion strains, locus YHR094C, strain hxt1, stronger effect = lower value 1 | S. cerevisiae deletion strains, locus YHR129C, strain ARP1, stronger effect = lower value 1.02 | S. cerevisiae deletion strains, locus YHR200W, strain rpn10, stronger effect = lower value 1.01 | S. cerevisiae deletion strains, locus YIL066C, strain RNR3, stronger effect = lower value 0.97 | S. cerevisiae deletion strains, locus YIL073C, strain SPO22, stronger effect = lower value 1.07 | S. cerevisiae deletion strains, locus YIL125W, strain kgd1, stronger effect = lower value 0.992 | S. cerevisiae deletion strains, locus YIR030C, strain dcg1, stronger effect = lower value 0.997 | S. cerevisiae deletion strains, locus YJL095W, strain BCK1, stronger effect = lower value 0.884 and 1.01 | S. cerevisiae deletion strains, locus YJL134W, strain LCB3, stronger effect = lower value 0.993 | S. cerevisiae deletion strains, locus YJL168C, strain set2, stronger effect = lower value 0.995 | S. cerevisiae deletion strains, locus YJL187C, strain SWE1 (second series), stronger effect = lower value 0.972 | S. cerevisiae deletion strains, locus YJR066W, strain TOR1, stronger effect = lower value 0.935 | S. cerevisiae deletion strains, locus YKL009W, strain mrt4, stronger effect = lower value 1.02 | S. cerevisiae deletion strains, locus YKL068W, stronger effect = lower value 0.996 | S. cerevisiae deletion strains, locus YKL085W, strain MDH1 (second series), stronger effect = lower value 1.02 | S. cerevisiae deletion strains, locus YKL085W, strain MDH1, stronger effect = lower value 1.02 | S. cerevisiae deletion strains, locus YKL190W, strain CNB1, stronger effect = lower value 0.988 | S. cerevisiae deletion strains, locus YKR001C, strain vps1, stronger effect = lower value 0.961 | S. cerevisiae deletion strains, locus YLR039C, strain RIC1, stronger effect = lower value 0.774 | S. cerevisiae deletion strains, locus YLR058C, strain SHM2, stronger effect = lower value 0.98 | S. cerevisiae deletion strains, locus YLR102C, strain apc9, stronger effect = lower value 1.01 | S. cerevisiae deletion strains, locus YLR113W, strain HOG1, stronger effect = lower value 0.92 | S. cerevisiae deletion strains, locus YLR268W, strain sec22, stronger effect = lower value 0.93 | S. cerevisiae deletion strains, locus YLR330W, strain CHS5, stronger effect = lower value 1.01 | S. cerevisiae deletion strains, locus YLR342W, strain FKS1 (second series), stronger effect = lower value 0.96 | S. cerevisiae deletion strains, locus YLR371W, strain rom2, stronger effect = lower value 1.03 | S. cerevisiae deletion strains, locus YLR418C, strain cdc73, stronger effect = lower value 0.936 | S. cerevisiae deletion strains, locus YML016C, strain PPZ1, stronger effect = lower value 0.987 | S. cerevisiae deletion strains, locus YML032C, strain rad52, stronger effect = lower value 0.978 | S. cerevisiae deletion strains, locus YML124C, strain tub3, stronger effect = lower value 1.01 | S. cerevisiae deletion strains, locus YMR078C, strain ctf18, stronger effect = lower value 0.997 | S. cerevisiae deletion strains, locus YMR223W, strain ubp8, stronger effect = lower value 0.991 | S. cerevisiae deletion strains, locus YMR307W, strain GAS1, stronger effect = lower value 0.95 | S. cerevisiae deletion strains, locus YNL067W, strain RPL9B, stronger effect = lower value 0.996 | S. cerevisiae deletion strains, locus YNL128W, strain TEP1, stronger effect = lower value 0.967 | S. cerevisiae deletion strains, locus YNL153C, strain GIM3, stronger effect = lower value 1.04 | S. cerevisiae deletion strains, locus YNL183C, strain NPR1, stronger effect = lower value 0.936 | S. cerevisiae deletion strains, locus YNL233W, strain BNI4, stronger effect = lower value 1.06 | S. cerevisiae deletion strains, locus YNL250W, strain rad50, stronger effect = lower value 0.993 | S. cerevisiae deletion strains, locus YNL271C, strain bni1, stronger effect = lower value 0.99 | S. cerevisiae deletion strains, locus YNL298W, strain CLA4, stronger effect = lower value 0.986 | S. cerevisiae deletion strains, locus YNL307C, strain MCK1, stronger effect = lower value 0.942 | S. cerevisiae deletion strains, locus YNL322C, strain KRE1, stronger effect = lower value 1 | S. cerevisiae deletion strains, locus YNR052C, strain pop2, stronger effect = lower value 1 | S. cerevisiae deletion strains, locus YOL012C, strain htz1 1.58 | S. cerevisiae deletion strains, locus YOL147C, strain pex11, stronger effect = lower value 1 | S. cerevisiae deletion strains, locus YOR061W, strain CKA2, stronger effect = lower value 0.967 | S. cerevisiae deletion strains, locus YOR069W, strain VPS5, stronger effect = lower value 0.988 | S. cerevisiae deletion strains, locus YOR136W, strain idh2, stronger effect = lower value 1.01 | S. cerevisiae deletion strains, locus YOR144C, strain elg1, stronger effect = lower value 1 | S. cerevisiae deletion strains, locus YOR184W, strain ser1, stronger effect = lower value 0.903 | S. cerevisiae deletion strains, locus YOR231W, strain MKK1, stronger effect = lower value 0.963 | S. cerevisiae deletion strains, locus YOR316C, strain cot1, stronger effect = lower value 0.994 | S. cerevisiae deletion strains, locus YPL256C, strain CLN2, stronger effect = lower value 0.957 | S. cerevisiae deletion strains, locus YPR119W, strain clb2, stronger effect = lower value 0.994 | S. cerevisiae deletion strains, locus YPR141C, strain kar3, stronger effect = lower value 0.991 | S. cerevisiae deletion strains, locus YPR163C, strain tif3, stronger effect = lower value 0.967 | S. cerevisiae deletion strains, locus YPR167C, strain met16, stronger effect = lower value 1.02 | S. cerevisiae deletion strains, strain wtn01, stronger effect = lower value 0.972 | S. cerevisiae strains, strain wild type, stronger effect = lower value 0.968
